Compound activity deposited in PubChem BioAssay by several laboratories.
Compounds with a hit are over-represented: about 27% of the library has one in this group of screens.
Cav32 inh: human Cav3.2 channel inhibition, primary screen; O95180; Cav3.2-expressing cells, Fluo-4 calcium fluorescence FDSS; active compounds read low; B-score at 10 µM; 100,000 compounds, 4% hits; AID 449739;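 active = single-dose well whose peak fluorescence ratio is a statistical outlier from its plate by either plate-standardised score or position-corrected B-score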
CYP2C19 act: cytochrome P450 2C19 (human) activation; P33261; 96,000 tested, under 10 active; AID 1025; activation factor at 5 µM; recombinant CYP2C19, luciferin-H EGE luminescence; active compounds read high; 0 = fully inhibited enzyme, 1 = untreated enzyme;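 active = activation factor of at least 2 at 5 µM in the primary screen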;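 also: 0 = wells with 2.5 mM tranylcypromine and 1 = vehicle-only wells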
Target sequence (P33261 whole entry, looked up): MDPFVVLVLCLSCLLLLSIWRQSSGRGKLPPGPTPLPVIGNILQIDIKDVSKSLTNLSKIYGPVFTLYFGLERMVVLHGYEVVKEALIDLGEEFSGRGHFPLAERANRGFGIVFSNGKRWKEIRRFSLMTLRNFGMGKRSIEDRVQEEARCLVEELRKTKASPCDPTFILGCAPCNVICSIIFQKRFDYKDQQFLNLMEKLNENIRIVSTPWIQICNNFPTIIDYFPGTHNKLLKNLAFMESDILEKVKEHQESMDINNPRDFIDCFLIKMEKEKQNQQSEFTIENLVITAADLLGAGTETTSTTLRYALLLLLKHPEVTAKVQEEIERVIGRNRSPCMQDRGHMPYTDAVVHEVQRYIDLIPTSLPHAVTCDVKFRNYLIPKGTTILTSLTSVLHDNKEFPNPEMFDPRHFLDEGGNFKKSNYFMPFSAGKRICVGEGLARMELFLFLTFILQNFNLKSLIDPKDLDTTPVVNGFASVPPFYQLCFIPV
CYP2C9 activ: increases human cytochrome P450 2C9 activity; P11712; recombinant CYP2C9, luciferin-H conversion, luminescence; active compounds read high; factor 1 = untreated enzyme, 0 = blocked; activation factor at 5 µM; 96,000 compounds, 1.4% hits;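 active = activation factor of 2 or more for CYP2C9 at a 5 µM dose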;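 also: 0 = sulfaphenazole-blocked wells and 1 = vehicle-only wells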
CYP2C9 inh: blocks human cytochrome P450 2C9 | AID 777 | 96,000 compounds, 20% hits | CYP2C9 Supersomes, luciferin-H conversion, luminescence | inhibition, % at 5 µM;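 active = blocking of liver enzyme CYP2C9 beyond about 50% at 5 µM, limit read from the data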
CYP2C19 inh: human CYP2C19 inhibition. CYP2C19 Supersomes, luciferin-H EGE luminescence, 30 min. inhibition, % at 5 µM. 96,000 compounds, 21% hits. AID 778;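 active = CYP2C19 inhibition above a set limit at 5 µM in the primary screen, cut at about 50% in these data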;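 also: plate controls were negative control wells for no effect and 2.5 mM tranylcypromine positive control for full effect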
* = called active by the depositor; nt = no result given.

SMILES	Cav32 inh	CYP2C19 act	CYP2C9 activ	CYP2C9 inh	CYP2C19 inh
O=C1CCc2cc(S(=O)(=O)NCCC(=O)N3CCN(c4cccc(Cl)c4)CC3)ccc2N1	1.68	nt	nt	nt	nt
COc1ccc2c(c1)Cc1sc(NC(=O)c3cccs3)nc1-2	0.211	0.3	0.2	84.8*	70.5*
Cc1ccc(CNC(=O)CSc2nc(C)cc(C)c2C#N)cc1	-1.6	0.4	1.4	-39.8	56.8*
CCOC(=O)C1CCN(C(=O)COC(=O)COc2ccccc2OC)CC1	0.0213	1	1.2	-21.7	4.9
COc1ccc(CCNC(=O)c2ccc(NS(=O)(=O)c3c(C)noc3C)cc2)cc1OC	0.685	0.9	0.4	63.7*	10.8
C=CCn1c(O)c(C2=c3ccccc3=NC2=O)s/c1=N/c1nccs1	nt	0.9	0.4	61.0*	9.2
Cc1ccc2c(c1)NC(=O)C(CC(=O)NCCCN1CCN(c3cc(C)ccc3C)CC1)O2 (stereo not drawn)	nt	0.9	0.9	10.7	7.1
CC(=O)c1ccc(NC2c3ncccc3C(=O)N2Cc2ccc(F)cc2)cc1 (stereo not drawn)	0.112	0.2	0.7	31.7	76.3*
CC(=O)c1cccc(NC(=S)NCCC2=CCCCC2)c1	-2.06	nt	nt	nt	nt
COCCn1nnnc1C(c1ccc(O)c(OC)c1)N1CCc2ccccc2C1 (stereo not drawn)	nt	0.7	0.7	28.4	30.7
Nc1c(N)c2ccccc2oc1=O	0.194	1	1	2.0	2.4
COc1ccccc1-c1nnc(SCC(=O)OC(C)C)o1	-0.772	0.4	1.3	-34.0	58.7*
Oc1c(/C=N/c2ncn[nH]2)ccc2ccccc12	-0.509	1	0.9	12.9	-0.5
COc1cc(C(=O)N(Cc2cc3cc(C)ccc3[nH]c2=O)CC2CCCO2)cc(OC)c1OC (stereo not drawn)	0.6	0.6	0.4	63.2*	35.1
O=C(OCc1ccc(Cl)cc1Cl)c1cccnc1Cl	-0.686	0.3	1	-0.8	74.3*
C=CCn1c(-c2cc(Cl)ccc2OC)n[nH]c1=S	nt	0.2	0.5	50.2*	82.2*
CCOC(=O)c1cc(-c2ccccc2)nc2c1c(C)nn2-c1ccccn1	-1.66	1.1	1.2	-22.1	-7.1
CC(=O)Nc1cc(S(=O)(=O)Nc2cccc(C)c2)c(C)cc1C	nt	0.4	1.6	-56.5	64.9*
CCN(CC)CCn1c(NCc2ccc(C)o2)nc2ccccc21	nt	0.6	0.8	16.0	44.0
Cc1ccc(S(=O)(=O)N2CCN(S(=O)(=O)N3CCOCC3)CC2)cc1C	1.23	0.5	1.1	-6.5	50.1*
Cc1onc(-c2ccccc2)c1C(=O)n1nnc2ccccc21	1.52	0.6	0.4	55.7*	37.2
Cc1cc(C)c2c(c1)SC1=NC(c3ccccc3)(C(F)(F)F)NC(=O)N12 (stereo not drawn)	0.604	0.8	0.9	13.4	20.4
COc1cc(NC(=O)Cc2cccs2)cc(OC)c1	0.763	0.2	0.6	39.5	80.7*
CC1Cc2ccccc2N1S(=O)(=O)c1cccc(C(=O)NCCCO)c1 (stereo not drawn)	0.243	0.5	0.6	35.7	52.0*
C1CCCN(CCCCN2CCCCCC2)CC1	nt	1	0.9	7.7	-3.4
SMILES	Cav32 inh	CYP2C19 act	CYP2C9 activ	CYP2C9 inh	CYP2C19 inh
COc1ccc(-c2nnc(SCC(=O)Nc3nc4ccccc4s3)n2C)cc1	nt	0.9	0.7	31.5	12.2
Cc1ccc(S(=O)(=O)N2CCOCC2)cc1C(=O)OCC(=O)N1CCc2ccccc2C1	-2.94	0.3	0.2	78.3*	74.7*
Cc1c(NC(=O)c2cc(=O)[nH]c(=O)[nH]2)c(=O)n(-c2ccccc2)n1C	0.0566	1.1	1.2	-17.6	-9.7
CCOC(=O)c1oc2ccc3c(c2c1C)C(=O)CC1(CCN(C(=O)OCC)CC1)O3	0.544	0.5	0.5	51.0*	52.1*
Cc1c(NS(=O)(=O)c2cccc(C(=O)NCc3ccncc3)c2)c(=O)n(-c2ccccc2)n1C	-0.269	1.2	1	2.7	-21.1
CCCCCCCCCS(=O)(=O)N/N=C/c1cccc([N+](=O)[O-])c1	-0.216	0.8	0.3	67.9*	21.8
CCOC(=O)c1c(C)[nH]c(C(=O)CSc2ccc(Cl)cc2)c1C	-0.231	0.7	0.3	71.3*	28.7
Cc1ccccc1Cn1cc(S(=O)(=O)CC(=O)Nc2nccs2)c2ccccc21	-2.63	nt	nt	nt	nt
c1ccc(CSc2nnc(-c3sccc3-n3cccc3)o2)cc1	-0.921	0.6	1.1	-9.4	38.1
